Records with an inconclusive call do not appear. Unmarked numbers belong to inactive results. The source made the active and inactive calls. Calls follow the shape of the dose curve; as a rule, active = well fitted cell-killing curve with a large enough effect; inconclusive = small, poorly fitted or top-dose-only effect, or effect the other way; inactive = no such curve, though single readings can be large or run the other way.
experiment: Quantitative High-Throughput drug screen in 47 multiple myeloma cell lines against the NCATS MIPE library collection: JJN3_DSMZ cell viability assay (AID 1918966; also: nearly all actives have a fitted effect of over 50% in size); details: JJN3 myeloma cells viability, CellTiter-Glo ATP, 48 h; series mostly up to 45.8 µM; viability, % of DMSO: at the top concentration
Description: PI: Beverly A. Mock Ph.D.
Laboratory of Cancer Biology and Genetics,
Center for Cancer Research, National Cancer Institute,
National Institute of Health, Bethesda, Maryland
Drug resistance and disease progression are common in multiple myeloma (MM) patients, underscoring the need for new therapeutic combinations. […] We hypothesized that effective combinations would reduce MYC expression and enhance p16 activity. […] These preclinical data identify potentially useful drug combinations for evaluation in drug-resistant MM and reveal potential mechanisms of combined drug sensitivity.
Described herein is the primary MIPE qHTS used to cherrypick compounds. Validated compounds were then further tested for potential synergistic activiy.
[1] Peat TJ, Gaikwad SM, Dubois W, Gyabaah-Kessie N, Zhang S, Gorjifard S, Phyo Z, Andres M, Hughitt VK, Simpson RM, Miller MA, Girvin AT, Taylor A, Williams D, D'Antonio N, Zhang Y, Rajagopalan A, Flietner E, Wilson K, Zhang X, Shinn P, Klumpp-Thomas C, McKnight C, Itkin Z, Chen L, Kazandijian D, Zhang J, Michalowski AM, Simmons JK, Keats J, Thomas CJ, Mock BA. Drug combinations identified by high-throughput screening promote cell cycle transition and upregulate Smad pathways in myeloma. Cancer Lett. 2023 Aug 1;568:216284. doi: 10.1016/j.canlet.2023.216284. Epub 2023 Jun 24. PMID: 37356470; PMCID: PMC10408729.
SEQUENCE No. (e.g., 1, 2, 3, etc.); […] (e.g., Cells, Incubation, Reagent, etc.); VALUE and DESCRIPTION.
1; Cells; 5 uL; white, solid bottom 1536-well Greiner assay plate.
2; Compounds; 23 nL; Kalypsis pin tool (Wako USA) equipped with a 1536-well pin head to transfer to the assay plates.
3; Incubation; 48 hours; 37C incubation.
4; Reagent;5uL; CellTiter Glo (Promega).
5; Detector; 425V; Luminescence; Viewlux PerkinElmer.
NOTES (numbers refer to Sequence numbers above)
1. The cell-based screening methods employed in this study were like those previously published. Briefly, the corresponding myeloma cell lines were screened in 1,536-well plates with 500 cells, 5-uL per well for inhibition of cell viability (assessed by measuring ATP levels with CellTiterGlo).
2. NCATS MIPE 4.0 library of approved and investigational drugs were added using the Kalypsis pin tool. Wells treated with DMSO only for 100% viability and media only wells for 0% viability were used as controls.
3. The assay plates were covered and incubated for 48 hours in a 37C, 5% CO2 incubator with controlled humidity.
4. After 48 hours, CellTilter-GloTM luminescent substrate mix (Promega) reagent was added to the assay plate and plates we incubated for 5 min at room temperature.
5. Signal was measured as median relative luminescence units on a ViewLux (PerkinElmer) multiplate reader.
[1] Heske CM, Davis MI, Baumgart JT, Wilson K, Gormally MV, Chen L, Zhang X, Ceribelli M, Duveau DY, Guha R, Ferrer M, Arnaldez FI, Ji J, Tran HL, Zhang Y, Mendoza A, Helman LJ, Thomas CJ. Matrix Screen Identifies Synergistic Combination of PARP Inhibitors and Nicotinamide Phosphoribosyltransferase (NAMPT) Inhibitors in Ewing Sarcoma. Clin Cancer Res. 2017 Dec 1;23(23):7301-7311. doi: 10.1158/1078-0432.CCR-17-1121. Epub 2017 Sep 12. PMID: 28899971; PMCID: PMC6636827.
Potency is read from the fitted curve at half-maximal effect.

SMILES	Potency	viability, % of DMSO
C[C@]12C=CC(=O)N[C@@H]1CC[C@H]1[C@H]3CC[C@@H](C(=O)Nc4cc(C(F)(F)F)ccc4C(F)(F)F)[C@@]3(C)CC[C@@H]12	18.7 µM (active)	
CN(CC(=O)N(Cc1ccc(C2CCCCC2)cc1)c1ccc(C(=O)O)c(O)c1)S(=O)(=O)c1c(F)c(F)c(F)c(F)c1F	18.7 µM (active)	
CCc1cnn2c(NCc3ccc[n+]([O-])c3)cc(N3CCCC[C@@H]3CCO)nc12	0.0118 µM (active)	
OCC(O)C(O)C(O)CO (stereo not given)	2.96 µM (active)	
C[C@H](NC(=O)C(C#N)=Cc1cccc(Br)n1)c1ccccc1	4.18 µM (active)	
CN[C@@H]1C[C@H]2O[C@@](C)([C@H]1OC)n1c3ccccc3c3c4c(c5c6ccccc6n2c5c31)C(=O)N[C@H]4O	1.66 µM (active)	
CN1C(C(=O)Nc2ccccn2)=C(O)c2sc(Cl)cc2S1(=O)=O	3.72 µM (active)	
Nc1nc(N)c2nc(-c3cccc(O)c3)c(-c3cccc(O)c3)nc2n1	18.7 µM (active)	
CC(Cc1ccc(O)c(O)c1)(NN)C(=O)O (stereo not given)	23.5 µM (active)	
Oc1ccc(-c2ccc(-c3cc(Nc4cccc(CNC5CC5)c4)n[nH]3)cc2)c(O)c1	1.32 µM (active)	
CCN(CC)Cc1ccc2cc(COC(=O)Nc3ccc(C(=O)NO)cc3)ccc2c1	0.833 µM (active)	
Cc1[nH]c(C=C2C(=O)Nc3ccccc32)c(C)c1CCC(=O)O	18.7 µM (active)	
Cc1coc2c1C(=O)C(=O)c1c-2ccc2c(C)cccc12	18.7 µM (active)	
Cn1c(Nc2ccc(C(F)(F)F)cc2)nc2cc(Oc3ccnc(-c4ncc(C(F)(F)F)[nH]4)c3)ccc21	16.6 µM (active)	
Cc1ccc([N+](=O)[O-])cc1S(=O)(=O)N(C)N=Cc1cnc2ccc(Br)cn12	0.0105 µM (active)	
CN(C)c1ccc(C(=O)NCCCCCCC(=O)NO)cc1	1.05 µM (active)	
CC(=O)OCC(=O)[C@@]1(O)CC[C@H]2[C@@H]3CCC4=CC(=O)CC[C@]4(C)[C@@H]3C(=O)C[C@@]21C		141%
C=C1C[C@@]2(O)O[C@@]3(C[C@H]2C(C)C)[C@H](C)CC[C@H]13		137%
O=C(Nc1ccc(Oc2ccnc3[nH]ccc23)c(F)c1)c1cccn(-c2ccc(F)cc2)c1=O	20.9 µM (active)	
CC(C)(O)CC[C@@H](O)[C@](C)(O)[C@H]1CC[C@@]2(O)C3=CC(=O)[C@@H]4C[C@@H](O)[C@@H](O)C[C@]4(C)[C@@H]3CC[C@]12C		80.4%

SMILES	Potency	viability, % of DMSO
CC(C)Oc1ccc(C(=O)N[C@H](CNC(=O)CN(C)C)Cc2ccc(-c3cn4cccc([C@H](C)O)c4n3)cc2)cc1Cl		119%
O=c1[nH]c(=O)n([C@H]2C[C@@H](O)[C@@H](CO)O2)cc1C=CBr		128%
OCCNC1CCCc2c1[nH]c1ccc(-c3ccccc3)cc21 (stereo not given)	23.5 µM (active)	
CCC(C=C[C@@H]1OC(=O)C=C[C@H]1C)=C[C@H](C)CC=CC(C)=C[C@@H](C)C(=O)[C@@H](C)[C@H](O)[C@@H](C)CC(C)=CC(=O)O	0.022 µM (active)	
COC[C@H](NC(=O)c1cnc(C)s1)C(=O)N[C@@H](COC)C(=O)N[C@@H](Cc1ccccc1)C(=O)[C@@]1(C)CO1	0.0935 µM (active)	
C[C@@H](Oc1ccc2[nH]nc(C=Cc3cnn(CCO)c3)c2c1)c1c(Cl)cncc1Cl	8.33 µM (active)	
C=CC(=O)N1CCc2ccc(-n3c(=O)ccc4cnc5ccc(-c6cnn(C)c6)cc5c43)cc21	1.05 µM (active)	
Cn1cnc(=N)c2[nH]cnc21	0.166 µM (active)	
CC(C)N1[N]C(=C2C=c3cc(O)ccc3=N2)c2c(N)ncnc21	0.209 µM (active)	
NC(=O)c1ncn([C@@H]2O[C@H](CO)[C@@H](O)[C@@H]2O)c1N		183%
Cc1cc(O)c2c(c1)C(=O)c1cccc(O)c1C2=O		171%
CS(=O)(=O)N1CCc2c(-c3cnc(N)nc3)nc(N3CCOCC3)nc21	0.59 µM (active)	
CC(C)(C)[N+]([O-])=Cc1ccc(S(=O)(=O)O)cc1S(=O)(=O)O		155%
O=c1c(O)c(-c2ccc(O)c(O)c2)oc2cc(O)ccc12	20.9 µM (active)	
CCc1ccc(C(=O)Nc2cc(CN3CCN(C)CC3)cc(C(F)(F)F)c2)cc1C#Cc1cnc2ccnn2c1	20.9 µM (active)	
COc1cc2c(Nc3ccc(Cl)c(Cl)c3F)ncnc2cc1OCC1C[C@@H]2CN(C)C[C@H]2C1	1.32 µM (active)	
C#CCC(Cc1cnc2nc(N)nc(N)c2n1)c1ccc(C(=O)N[C@@H](CCC(=O)O)C(=O)O)cc1 (stereo not given in full)	0.0662 µM (active)	
CC(=O)SCC(Cc1ccccc1)C(=O)NCC(=O)OCc1ccccc1 (stereo not given)	5.9 µM (active)	
O=C(C[C@@H]1CC=CCCC(=O)O[C@H](c2ccccc2)CNC1=O)NCc1ccc(Cl)cc1		134%
CCCCCCCCc1ccc(CCC(N)(CO)CO)cc1	18.7 µM (active)	

Reference: PubChem BioAssay (NCATS)
